This is an account of results in article PMC9911399, “Two distinct binding modes provide the RNA-binding protein RbFox with extraordinary sequence specificity”.

Positions count from the first letter of the chain named. The full ranking holds about 16,000 sequences; the median of “ka relative to ugcaugu” is about 0.096, and the highest 2% start at about 0.35. What follows is part of a selection rich in the highest values, with near analogues and random picks from the rest.

T1: RBFOX1 RRM RbFoxmut (Fox-RRM*) (Homo sapiens, UniProt Q9NWB1 109-208, R118D;E147R;N151S;E152T)
T1 sequence: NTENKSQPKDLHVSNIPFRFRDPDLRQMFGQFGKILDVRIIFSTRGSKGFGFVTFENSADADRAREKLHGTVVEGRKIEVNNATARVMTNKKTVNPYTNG

B1: CACAAUA (DNA:RNA)
RNA: GGGAGACCGGAAUUCAGAUUGUCCCACAAUAUUAAAUCCCGUCGUAGCCACCA
DNA 1: CAATCTGAATTCCGGTCTCCC
DNA 2: TGGTGGCTACGACGGGATT
B2: GGGAAUC (DNA:RNA)
RNA: B1 RNA with C25G, A26G, C27G, A31C
DNA 1: CAATCTGAATTCCGGTCTCCC
DNA 2: TGGTGGCTACGACGGGATT
B3: CGUAAUC (DNA:RNA)
RNA: B1 RNA with A26G, C27U, A31C
DNA 1: CAATCTGAATTCCGGTCTCCC
DNA 2: TGGTGGCTACGACGGGATT
B4: GGGCAUC (DNA:RNA)
RNA: B1 RNA with C25G, A26G, C27G, A28C, A31C
DNA 1: CAATCTGAATTCCGGTCTCCC
DNA 2: TGGTGGCTACGACGGGATT
B5: CGGCAUC (DNA:RNA)
RNA: B1 RNA with A26G, C27G, A28C, A31C
DNA 1: CAATCTGAATTCCGGTCTCCC
DNA 2: TGGTGGCTACGACGGGATT
B6: GGCAUCU (DNA:RNA)
RNA: B1 RNA with C25G, A26G, A29U, U30C, A31U
DNA 1: CAATCTGAATTCCGGTCTCCC
DNA 2: TGGTGGCTACGACGGGATT
B7: CGGAAUC (DNA:RNA)
RNA: B1 RNA with A26G, C27G, A31C
DNA 1: CAATCTGAATTCCGGTCTCCC
DNA 2: TGGTGGCTACGACGGGATT
B8: GGAGAUC (DNA:RNA)
RNA: B1 RNA with C25G, A26G, C27A, A28G, A31C
DNA 1: CAATCTGAATTCCGGTCTCCC
DNA 2: TGGTGGCTACGACGGGATT
B9: CGGUAUC (DNA:RNA)
RNA: B1 RNA with A26G, C27G, A28U, A31C
DNA 1: CAATCTGAATTCCGGTCTCCC
DNA 2: TGGTGGCTACGACGGGATT
B10: GUUAAUC (DNA:RNA)
RNA: B1 RNA with C25G, A26U, C27U, A31C
DNA 1: CAATCTGAATTCCGGTCTCCC
DNA 2: TGGTGGCTACGACGGGATT
B11: GGUAUCU (DNA:RNA)
RNA: B1 RNA with C25G, A26G, C27U, A29U, U30C, A31U
DNA 1: CAATCTGAATTCCGGTCTCCC
DNA 2: TGGTGGCTACGACGGGATT
B12: CGUCAUC (DNA:RNA)
RNA: B1 RNA with A26G, C27U, A28C, A31C
DNA 1: CAATCTGAATTCCGGTCTCCC
DNA 2: TGGTGGCTACGACGGGATT
B13: GGGUAUC (DNA:RNA)
RNA: B1 RNA with C25G, A26G, C27G, A28U, A31C
DNA 1: CAATCTGAATTCCGGTCTCCC
DNA 2: TGGTGGCTACGACGGGATT
B14: UUGGUAC (DNA:RNA)
RNA: GGGAGACCGGAAUUCAGAUUGUCCUUGGUACUUAAAUCCCGUCGUAGCCACCA
DNA 1: CAATCTGAATTCCGGTCTCCC
DNA 2: TGGTGGCTACGACGGGATT
B15: CGUCAGG (DNA:RNA)
RNA: B1 RNA with A26G, C27U, A28C, U30G, A31G
DNA 1: CAATCTGAATTCCGGTCTCCC
DNA 2: TGGTGGCTACGACGGGATT
B16: ACUGCGG (DNA:RNA)
RNA: B14 RNA with U25A, U26C, G27U, U29C, A30G, C31G
DNA 1: CAATCTGAATTCCGGTCTCCC
DNA 2: TGGTGGCTACGACGGGATT
B17: UAAAUAU (DNA:RNA)
RNA: B14 RNA with U26A, G27A, G28A, C31U
DNA 1: CAATCTGAATTCCGGTCTCCC
DNA 2: TGGTGGCTACGACGGGATT
B18: UCUACGU (DNA:RNA)
RNA: B1 RNA with C25U, A26C, C27U, A29C, U30G, A31U
DNA 1: CAATCTGAATTCCGGTCTCCC
DNA 2: TGGTGGCTACGACGGGATT
B19: AGUUUCU (DNA:RNA)
RNA: B14 RNA with U25A, U26G, G27U, G28U, A30C, C31U
DNA 1: CAATCTGAATTCCGGTCTCCC
DNA 2: TGGTGGCTACGACGGGATT
B20: UAGACCC (DNA:RNA)
RNA: B14 RNA with U26A, G28A, U29C, A30C
DNA 1: CAATCTGAATTCCGGTCTCCC
DNA 2: TGGTGGCTACGACGGGATT
B21: UUAAAUG (DNA:RNA)
RNA: B1 RNA with C25U, A26U, C27A, A31G
DNA 1: CAATCTGAATTCCGGTCTCCC
DNA 2: TGGTGGCTACGACGGGATT
B22: UUGAUCC (DNA:RNA)
RNA: B14 RNA with G28A, A30C
DNA 1: CAATCTGAATTCCGGTCTCCC
DNA 2: TGGTGGCTACGACGGGATT
B23: UUGAUUC (DNA:RNA)
RNA: B14 RNA with G28A, A30U
DNA 1: CAATCTGAATTCCGGTCTCCC
DNA 2: TGGTGGCTACGACGGGATT
B24: UUGAAUC (DNA:RNA)
RNA: B14 RNA with G28A, U29A, A30U
DNA 1: CAATCTGAATTCCGGTCTCCC
DNA 2: TGGTGGCTACGACGGGATT
B25: UUGAAAU (DNA:RNA)
RNA: B14 RNA with G28A, U29A, C31U
DNA 1: CAATCTGAATTCCGGTCTCCC
DNA 2: TGGTGGCTACGACGGGATT
B26: UUGUUGA (DNA:RNA)
RNA: B14 RNA with G28U, A30G, C31A
DNA 1: CAATCTGAATTCCGGTCTCCC
DNA 2: TGGTGGCTACGACGGGATT
B27: UUAAAUC (DNA:RNA)
RNA: B1 RNA with C25U, A26U, C27A, A31C
DNA 1: CAATCTGAATTCCGGTCTCCC
DNA 2: TGGTGGCTACGACGGGATT
B28: UUGAUUG (DNA:RNA)
RNA: B14 RNA with G28A, A30U, C31G
DNA 1: CAATCTGAATTCCGGTCTCCC
DNA 2: TGGTGGCTACGACGGGATT
B29: UUGAAUG (DNA:RNA)
RNA: B1 RNA with C25U, A26U, C27G, A31G
DNA 1: CAATCTGAATTCCGGTCTCCC
DNA 2: TGGTGGCTACGACGGGATT
B30: CCAAUUG (DNA:RNA)
RNA: B1 RNA with A26C, C27A, A29U, A31G
DNA 1: CAATCTGAATTCCGGTCTCCC
DNA 2: TGGTGGCTACGACGGGATT
B31: GUGGUAG (DNA:RNA)
RNA: B14 RNA with U25G, C31G
DNA 1: CAATCTGAATTCCGGTCTCCC
DNA 2: TGGTGGCTACGACGGGATT

The target of the experiment is T1, RBFOX1 RRM RbFoxmut (Fox-RRM*). The experiment can be described thus: EMSA; HiTS-Eq, 1 nM pool, 10 min; buffer printed only for the single-RNA assays: 10 mM Tris pH 7.5, 150 mM NaCl, 3.4 mM EDTA, 0.001% NP-40, 30 C. Conditions: tags: His6 N-terminal (pET28a); label: 5' 32P. The method, boiled down:
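A pool of RNA with 7 randomized nucleotides, 5′-radiolabelled and with DNA-annealed flanks, was equilibrated at 1 nM for 10 min in 50 µL with purified RbFox RRM, wild type or mutant, across increasing protein concentrations. Free RNA was separated by 8% native PAGE, excised, reverse-transcribed, barcoded by PCR and sequenced. Relative association constants were obtained from read-count changes of each RNA species versus the control reaction and normalised to the cognate motif.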
(In EMSA bound probe runs differently from free probe, usually more slowly.)
Regarding B1, the binding signal is 0.084 KA relative to UGCAUGU. To B2 belongs 0.494 KA relative to UGCAUGU; to B3, 0.0673 KA relative to UGCAUGU; to B4, 0.396 KA relative to UGCAUGU.

With B5, the binding signal was 0.261 KA relative to UGCAUGU. To B6 belongs 0.27 KA relative to UGCAUGU; to B7, 0.436 KA relative to UGCAUGU; to B8, 0.155 KA relative to UGCAUGU.

With B9, the binding signal is 0.245 KA relative to UGCAUGU. For B10 the value was 0.0571 KA relative to UGCAUGU; for B11, 0.206 KA relative to UGCAUGU; for B12, 0.0997 KA relative to UGCAUGU.

For the molecule B13, the binding signal was 0.409 KA relative to UGCAUGU. In the case of B14, the binding signal was 0.144 KA relative to UGCAUGU.

In the case of B15, the binding signal was 0.113 KA relative to UGCAUGU. For B16, the binding signal was 0.0963 KA relative to UGCAUGU. For B17 the value was 0.0636 KA relative to UGCAUGU; for B18, 0.118 KA relative to UGCAUGU; for B19, 0.0838 KA relative to UGCAUGU. For B20 the value was 0.0507 KA relative to UGCAUGU. To B21 belongs 0.0888 KA relative to UGCAUGU; to B22, 0.0834 KA relative to UGCAUGU. Turning to B23, the binding signal was 0.196 KA relative to UGCAUGU.

Take B24: the binding signal is 0.374 KA relative to UGCAUGU. With B25, the binding signal was 0.0963 KA relative to UGCAUGU.

With B26, the binding signal was 0.0998 KA relative to UGCAUGU. For B27 the value was 0.0555 KA relative to UGCAUGU; for B28, 0.381 KA relative to UGCAUGU. B29: the binding signal was 1.17 KA relative to UGCAUGU.

As to B30, the binding signal is 0.0976 KA relative to UGCAUGU. With B31, the binding signal is 0.181 KA relative to UGCAUGU.
